Laboratory results reported in PubChem BioAssay (NCATS).
Results filed as inconclusive are left out. The source made the active and inactive calls. Calls follow the shape of the dose curve; as a rule, active = well fitted cell-killing curve with a large enough effect; inconclusive = small, poorly fitted or top-dose-only effect, or effect the other way; inactive = no such curve, though single readings can be large or run the other way.

What was measured:
[1] = Quantitative High-Throughput drug screen in 47 multiple myeloma cell lines against the NCATS MIPE library collection: MM1R_ATCC cell viability assay (AID 1918981); details: MM1R multiple myeloma cells, CellTiter-Glo viability, 48 h; series mostly up to 45.8 µM; also: nearly all actives have a fitted effect of over 35% in size; also: potency is read from the fitted curve at half-maximal effect
How it was run: (§1)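 Plated at 500 cells per well, myeloma lines received MIPE 4.0 compounds by pin tool. Following 48 h culture at 37 °C, CellTiter-Glo luminescence gave viability relative to DMSO and media-only controls.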

[2] = Quantitative High-Throughput drug screen in 47 multiple myeloma cell lines against the NCATS MIPE library collection: LP1_DSMZ cell viability assay (AID 1918982); details: LP1 myeloma viability, CellTiter-Glo ATP luminescence, 48 h; series mostly up to 45.8 µM; also: nearly all actives have a fitted effect of over 35% in size; also: potency is read from the fitted curve at half-maximal effect
How it was run: as §1

[3] = Quantitative High-Throughput drug screen in 47 multiple myeloma cell lines against the NCATS MIPE library collection: L363_DSMZ cell viability assay (AID 1918984); details: L363 myeloma viability, CellTiter-Glo ATP luminescence, 48 h; series mostly up to 45.8 µM; also: nearly all actives have a fitted effect of over 40% in size; also: potency is read from the fitted curve at half-maximal effect
How it was run: as §1

[4] = Quantitative High-Throughput drug screen in 47 multiple myeloma cell lines against the NCATS MIPE library collection: KMS34_JCRB cell viability assay (AID 1918985); details: KMS34 myeloma viability, CellTiter-Glo ATP luminescence, 48 h; series mostly up to 45.8 µM; also: nearly all actives have a fitted effect of over 40% in size; also: potency is read from the fitted curve at half-maximal effect
How it was run: as §1

[5] = Quantitative High-Throughput drug screen in 47 multiple myeloma cell lines against the NCATS MIPE library collection: OPM1_PLB cell viability assay (AID 1918989); details: CellTiter-Glo, 48 h; series mostly up to 45.8 µM; also: nearly all actives have a fitted effect of over 40% in size; also: potency is read from the fitted curve at half-maximal effect
How it was run: as §1

[6] = Quantitative High-Throughput drug screen in 47 multiple myeloma cell lines against the NCATS MIPE library collection: XG6_PLB cell viability assay (AID 1919865); details: XG6 myeloma viability, CellTiter-Glo ATP luminescence, 48 h; series mostly up to 45.8 µM; also: nearly all actives have a fitted effect of over 40% in size; also: potency is read from the fitted curve at half-maximal effect
How it was run: as §1

[7] = Quantitative High-Throughput drug screen in 47 multiple myeloma cell lines against the NCATS MIPE library collection: VP6_DJ cell viability assay (AID 1919867); details: ATP luminescence, 48 h; series mostly up to 45.8 µM; also: nearly all actives have a fitted effect of over 40% in size; also: potency is read from the fitted curve at half-maximal effect
How it was run: as §1

[8] = Quantitative High-Throughput drug screen in 47 multiple myeloma cell lines against the NCATS MIPE library collection: PE2_PLB cell viability assay (AID 1919869); details: PE2_PLB myeloma cells viability, ATP luminescence, 48 h; series mostly up to 45.8 µM; also: nearly all actives have a fitted effect of over 35% in size; also: potency is read from the fitted curve at half-maximal effect
How it was run: as §1

[9] = Quantitative High-Throughput drug screen in 47 multiple myeloma cell lines against the NCATS MIPE library collection: PCM6_Riken cell viability assay (AID 1919870); details: CellTiter-Glo ATP, 48 h; series mostly up to 45.8 µM; also: nearly all actives have a fitted effect of over 30% in size; also: potency is read from the fitted curve at half-maximal effect
How it was run: as §1

[10] = Quantitative High-Throughput drug screen in 47 multiple myeloma cell lines against the NCATS MIPE library collection: OPM2_DSMZ cell viability assay (AID 1919872); details: OPM2 myeloma viability, CellTiter-Glo ATP luminescence, 48 h; series mostly up to 45.8 µM; also: nearly all actives have a fitted effect of over 30% in size
How it was run: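 Viability readout: CellTiter-Glo luminescence following 5 min room-temperature incubation with reagent. Prior exposure: 48 h, 37C, humidified 5% CO2, 500 cells per well.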

[11] = Quantitative High-Throughput drug screen in 47 multiple myeloma cell lines against the NCATS MIPE library collection: KMS11_JCRBsus cell viability assay (AID 1919873); details: KMS11 myeloma viability, CellTiter-Glo ATP luminescence, 48 h; series mostly up to 45.8 µM; also: nearly all actives have a fitted effect of over 50% in size; also: potency is read from the fitted curve at half-maximal effect
How it was run: as §1

[12] = Quantitative High-Throughput drug screen in 47 multiple myeloma cell lines against the NCATS MIPE library collection: RPMI8226_ATCC cell viability assay (AID 1919871); details: RPMI8226 myeloma viability, CellTiter-Glo ATP luminescence, 48 h; series mostly up to 45.8 µM; also: nearly all actives have a fitted effect of over 30% in size; also: potency is read from the fitted curve at half-maximal effect
How it was run: as §1

[13] = Quantitative High-Throughput drug screen in 47 multiple myeloma cell lines against the NCATS MIPE library collection: MM1S_ATCC cell viability assay (AID 1918980); details: MM1S myeloma viability, CellTiter-Glo ATP luminescence, 48 h; also: potency is read from the fitted curve at half-maximal effect; nearly all actives have a fitted effect of over 45% in size
How it was run: as §1

[14] = Quantitative High-Throughput drug screen in 47 multiple myeloma cell lines against the NCATS MIPE library collection: OCIMY5_PLB cell viability assay (AID 1918988); details: OCI-MY5 myeloma viability, ATP luminescence, 48 h; also: potency is read from the fitted curve at half-maximal effect; nearly all actives have a fitted effect of over 65% in size
How it was run: as §1

[15] = Quantitative High-Throughput drug screen in 47 multiple myeloma cell lines against the NCATS MIPE library collection: SKMM1_PLB cell viability assay (AID 1919863); details: SKMM1 myeloma viability, CellTiter-Glo ATP, 48 h; viability: hits give low values; also: nearly all actives have a fitted effect of over 35% in size; also: potency is read from the fitted curve at half-maximal effect
How it was run: as §1

[16] = Quantitative High-Throughput drug screen in 47 multiple myeloma cell lines against the NCATS MIPE library collection: U266_ATCC cell viability assay (AID 1919864); details: U266 myeloma viability, CellTiter-Glo ATP luminescence, 48 h; series mostly up to 45.8 µM; also: nearly all actives have a fitted effect of over 35% in size; also: potency is read from the fitted curve at half-maximal effect
How it was run: as §1

[17] = Quantitative High-Throughput drug screen in 47 multiple myeloma cell lines against the NCATS MIPE library collection: XG1_PLB cell viability assay (AID 1919866); details: CellTiter-Glo ATP, 48 h; series mostly up to 45.8 µM; also: nearly all actives have a fitted effect of over 35% in size; also: potency is read from the fitted curve at half-maximal effect
How it was run: as §1

[18] = Quantitative High-Throughput drug screen in 47 multiple myeloma cell lines against the NCATS MIPE library collection: KMS28PE_JCRB cell viability assay (AID 1918983); details: KMS28PE multiple myeloma viability, CellTiter-Glo ATP, 48 h
How it was run: as §1

[19] = Quantitative High-Throughput drug screen in 47 multiple myeloma cell lines against the NCATS MIPE library collection: OCIMY7_PLB cell viability assay (AID 1918987); details: OCI-MY7 myeloma viability, CellTiter-Glo ATP, 48 h; also: potency is read from the fitted curve at half-maximal effect; nearly all actives have a fitted effect of over 65% in size
How it was run: as §1

[20] = Quantitative High-Throughput drug screen in 47 multiple myeloma cell lines against the NCATS MIPE library collection: UTMC2_PLB cell viability assay (AID 1919868); details: CellTiter-Glo ATP luminescence, 48 h; also: potency is read from the fitted curve at half-maximal effect; nearly all actives have a fitted effect of over 55% in size
How it was run: as §1

COC(=O)C1=CCCN(C)C1
inactive: Potency [1] | Potency [2] | Potency [3] | Potency [4] | Potency [5] | Potency [6] | Potency [7] | Potency [8] | Potency [9] | outcome [10] | Potency [11]

O=C(O)c1nn(Cc2ccc(Cl)cc2Cl)c2ccccc12
inactive: Potency [1] | Potency [2] | Potency [3] | Potency [4] | Potency [6] | Potency [8] | Potency [12] | outcome [10] | Potency [11]

COc1ccc(C(=O)N2CCCC2=O)cc1
active: Potency [13] 296 nM | Potency [14] 662 nM | Potency [12] 2350 nM | Potency [11] 20900 nM
inactive: Potency [1] | viability [15] 101% | Potency [16] | Potency [6] | Potency [17] | Potency [8]

C[C@@H]1C[C@@H]([C@H](O)CC2CC(=O)NC(=O)C2)C(=O)[C@@H](C)C1
active: Potency [13] 4180 nM | Potency [1] 1660 nM | Potency [2] 118 nM | Potency [18] 1180 nM | Potency [3] 743 nM | Potency [4] 118 nM | Potency [19] 2640 nM | Potency [14] 1660 nM | Potency [5] 833 nM | Potency [15] 296 nM | Potency [16] 1050 nM | Potency [6] 743 nM | Potency [17] 372 nM | Potency [7] 296 nM | Potency [20] 833 nM | Potency [8] 1480 nM | Potency [9] 935 nM | Potency [12] 833 nM | Potency [11] 187 nM
